# Screens (PubChem)
# GLA inh pH 4.5 – inhibitors of human alpha-galactosidase A at pH 4.5; P06280; purified enzyme, 4-MU-alpha-Gal fluorescence, pH 4.5; 230,000 tested, under 10 active; activity change, negative = inhibition, % at 105 µM;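 also: 0% = full activity with enzyme and -100% = basal without enzyme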
# HTT ATP protect – Huntington cell model cytoprotection by ATP luminescence. PC12 HTT-Q103 induced, cytoprotection, ATP luminescence, 40 h. Potency, µM (doses to about 56.4 µM), inactives show cytoprotection (ATP increase), most hits filed as activators. 230,000 tested, 0.14% active; also: potency is read from the fitted curve at half-maximal effect; % of control where 0% means no effect; nearly all actives have a fitted effect of over 45% in size
#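 Readout: ATPlite luminescence (ATP level). Model: stable PC12, inducible Htt exon1 Q103-GFP. Inducer: tebufenozide, 100 nM final. Compounds: dose series. No G418 in medium.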
# HttQ103 aggreg – inhibitors of mutant huntingtin aggregate formation in PC12 cells; Potency, µM (top dose mostly 46.1 µM), for the others: at the top dose activity change, negative = inhibition, usual class: inhibitors; PC12 HttQ103-GFP aggregates, Acumen cytometry, 40 h; 220,000 tested, 1.1% active; also: potency is read from the fitted curve at half-maximal effect; % is scaled to controls: 0 for no effect and ±100 for the full control effect; nearly all actives have a fitted effect of over 60% in size
#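 Using laser scanning cytometry, GFP-positive aggregates were counted after lysis of PC12 cells induced with 100 nM tebufenozide to express HTT exon 1 Q103–GFP. Compounds were tested in titration.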
# aGal spleen mod – inhibitors or activators of human alpha-galactosidase in spleen homogenate. P06280. human spleen homogenate, 4MU-alpha-Gal fluorescence, 40 min. Potency, µM (doses to about 80 µM), for the others: at the highest dose activity change, negative = inhibition, actives largely listed as inhibitors. 240,000 tested, 0.008% active. AID 2107;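 also: potency is read from the fitted curve at half-maximal effect; 0% = enzyme with vehicle and -100% = no enzyme basal signal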
# Target sequence (P06280 32-429 limits assumed): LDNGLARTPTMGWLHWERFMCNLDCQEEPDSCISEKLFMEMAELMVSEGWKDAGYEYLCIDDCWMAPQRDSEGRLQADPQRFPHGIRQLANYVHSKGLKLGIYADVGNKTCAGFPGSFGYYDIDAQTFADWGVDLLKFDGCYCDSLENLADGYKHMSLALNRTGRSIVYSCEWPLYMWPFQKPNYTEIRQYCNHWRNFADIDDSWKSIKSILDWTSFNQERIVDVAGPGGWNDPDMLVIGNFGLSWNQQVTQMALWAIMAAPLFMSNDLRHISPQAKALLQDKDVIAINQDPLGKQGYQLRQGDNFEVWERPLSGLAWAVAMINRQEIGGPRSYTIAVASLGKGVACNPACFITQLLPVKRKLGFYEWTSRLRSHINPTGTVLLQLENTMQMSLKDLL
#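 Human spleen homogenate (1 ug) as enzyme source, 4-methylumbelliferyl-alpha-D-galactopyranoside 1 mM final, citrate/phosphate pH 5.0 with 0.01% Tween-20. Compounds 40 min at 37C, NaOH/glycine stop; fluorescence Ex 365/Em 440, Hill-fit AC50.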
# ERK EGF inh – blocks ERK signaling stimulated by EGF; HEK293-V1b, EGF-stimulated phospho-ERK AlphaScreen; Potency, µM (titrated, usually from 11.5 µM), for the others: at the highest dose activity change, negative = inhibition, usual class: inhibitors; 130,000 tested, 0.41% active;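 also: potency is read from the fitted curve at half-maximal effect; plate controls were stimulated vehicle wells for no effect and unstimulated vehicle basal for full effect; nearly all actives have a fitted effect of over 55% in size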
#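 Stably V1b-transfected HEK293 cells; 30 min compound, then EGF 25 nM final for 5 min at 37C; 10 min lysis; phospho-ERK by AlphaScreen after 5 hr beads at room temperature.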
# * hit, by the source's call; u = inconclusive; x = no result given; ! = a repeat was not active; [ ] = another dose, or the depositor's remark. Only some compounds are listed: those with a hit (about 1.2% of all), similar ones and a draw of the others. Calls follow the shape of the dose curve; as a rule, active = well fitted curve in the direction sought with a large enough effect; inconclusive = small, poorly fitted or top-dose-only effect, or another doubt; inactive = no such curve, though single readings can be large; an effect the other way counts as inactive or inconclusive.
SMILES,GLA inh pH 4.5,HTT ATP protect,HttQ103 aggreg,aGal spleen mod,ERK EGF inh
CC1(C)O[C@H]2C[C@@H]3[C@H]4CCC5=CC(=O)CC[C@@]5(C)[C@]4(F)[C@@H](O)C[C@@]3(C)[C@@]2(C(=O)CCl)O1,-12,-6%[40.3 µM],0%[20.6 µM],0%[29.1 µM],-3%[25.7 µM]
CNC(=O)Oc1ccc2c(c1)C1(C)CCN(C)C1N2C (centres undefined),-8,-20%[1.9 µM],x,-4%,-19%
CC(C)Nc1nc(-c2ccccn2)nc(-c2ccccc2)c1C#N,0,-20%,3.5µM*,2%,-4%
CCOc1ccc(NC(=S)Nc2ccc3nsnc3c2)cc1,-8,x,3.5µM*,4%,7%
CC1(C)OC2C(CO)OC(n3cnc4c(=O)[nH]c(N)nc43)C2O1 (centres undefined),7,x,x,3%,30%
CCOC(=O)C1=C(C)N(C)C(=S)NC1c1ccc(Cl)cc1 (centres undefined),-9,x,20µM*,-3%,6%
CCCCOc1ccc(S(=O)(=O)Nc2cccnc2)cc1,-9,-19%,11µM*,-13%,x
Cc1noc(C)c1-c1cncnc1NC1CC1,4,-12%,x,6%,15%
COC(=O)c1ccc(NC(=O)CN(C)S(=O)(=O)c2ccc(OC)c(C)c2)cc1,-28,4%[10 µM],1.3µM*,0%,x
NS(=O)(=O)c1ccc(NC(=O)CSc2ncnc3ccccc23)cc1,10,8.9µM*,-2%,1%,-10%
O=S(=O)(Nc1ccc2c(c1)OCCO2)c1cccs1,3,-20%[0.074 µM],-13%,1%,x
O=C(NCCC1=CCCCC1)C(c1ccccc1)c1ccccc1,-2,-30%,-32%,14%,x
COc1cccc(-c2nc(N3CCCC3)c3ccccc3n2)c1O,-6,-25%[10 µM],-13%[9.22 µM],8%,-13%[57.5 µM]
COC(=O)C1=C[C@@H](C(=O)OC)[C@H]2C3=C(C(=O)[C@@]2(C)NC(=O)c2ccccc2)[C@H](C)C(C(=O)OC)=C(C(=O)OC)[C@@H]3C1,x,x,x,6%,x
c1nc2sc3c(c2c2nnnn12)CCCC3,-12,6%[1.9 µM],10µM*,-7%,x
COC(=O)C(CCSC)NS(=O)(=O)c1ccccc1Br (centres undefined),x,x,x,3%,x
COc1ccc(NC(=O)c2sc(SCc3ccccc3)nc2N)cc1,-7,2%[10 µM],25µM*,0%,x
Cn1c(=O)c(=O)n(C)c2cc(S(=O)(=O)Nc3ccc4c(c3)OCCO4)ccc21,-3,-6%[1.9 µM],-16%,2%,x
Cc1ccccc1-c1cc2c(nn1)-c1ccccc1C2=O,-7,-123%,25µM*,-6%,x
O=C1CC(N2CCN(c3ccc(Cl)c(Cl)c3)CC2)C(=O)N1 (centres undefined),4,3%,25µM*,4%,x
C/C1=C2N=C(/C=C3N=C(/C(C)=C4\[N-]C(C)(C5N=C1C(C)(CCC(=O)NCC(C)OP(=O)([O-])O[C@H]1C(O)C(n6cnc7cc(C)c(C)cc76)O[C@@H]1CO)C5CC(N)=O)C(C)(CC(N)=O)C4CCC(N)=O)C(C)(CC(N)=O)C\3CCC(N)=O)C(C)(C)C/2CCC(N)=O.[CH2-]C1OC(n2cnc3c(N)ncnc32)C(O)C1O.[Co] (some centres undefined),15,-44%,3%,4%,2%
CCCNC(=O)N1N=C(c2ccc(N)cc2)c2cc3c(cc2[C@H]1C)OCO3,-3,u,x,1%,-4%
CC(=O)NC(=S)Nc1ccccc1N1CCN(C(=O)c2ccccc2)CC1,6,-34%,5%,9%,32µM*
C[C@@H]1C[C@](C)(C(=O)c2ccc3c(c2)OCO3)C=C1c1ccc2c(c1)OCO2,-10,-11%,x,-6%,-11%
CC(C)CNS(=O)(=O)c1ccc(CCC(=O)N2CCN(Cc3ccc4c(c3)OCO4)CC2)cc1,-4,-18%[0.074 µM],11µM*,0%,3%
SMILES,GLA inh pH 4.5,HTT ATP protect,HttQ103 aggreg,aGal spleen mod,ERK EGF inh
Cc1cccc(C)c1NC(=O)c1ccc(-c2ccc(Cl)cc2Cl)o1,2,-19%,11µM*,-5%,x
Oc1cc2c(cc1O)[C@@H]1c3ccc(O)c(O)c3OC[C@]1(O)C2,-5,-120%,x,-5%,u
Cc1cccc(N2CCN(C(=O)c3ccc(CS(=O)(=O)c4ccccc4C)o3)CC2C)c1 (centres undefined),-12,-143%[0.074 µM],22µM*,0%,x
O=c1[nH]cnc2c1ncn2C1OC(CO)C(O)C1O (centres undefined),0,8.9µM*!,-6%,6%,6%
CC(C)C[C@H](NC(=O)[C@H](Cc1ccccc1)NC(=O)CNC(=O)[C@H](CCC(=O)O)NC(=O)[C@H](CCCNC(=N)N)NC(=O)[C@H](C)NC(=O)[C@H](C)NC(=O)[C@@H](N)CC(=O)O)C(=O)N[C@@H](CC(=O)O)C(=O)N[C@H](C(=O)N[C@@H](CC(C)C)C(=O)N[C@H](C(=O)N[C@H](C(=O)N[C@@H](CC(C)C)C(=O)N[C@@H](Cc1cnc[nH]1)C(=O)N[C@@H](CCCNC(=N)N)C(=O)N[C@@H](C)C(=O)NCC(=O)N[C@@H](C)C(=O)N[C@@H](CCCNC(=N)N)C(=O)O)C(C)C)C(C)C)[C@@H](C)O,x,x,x,12%,x
CC(=O)Nc1ccc(OCCC[n+]2ccccc2)cc1,1,-2%[10 µM],0%[9.22 µM],5%,-9%
CCOc1c(Br)ccc2c1sc1nc[nH]c(=O)c12,2,11%[10 µM],11µM*,-3%,x
COc1ccccc1N1CCN(CCn2c(=O)c3c(c4ccccc4n3C)n(C)c2=O)CC1,x,-12%,x,7%,x
CCc1nc(N2CCN(C(=O)c3ccccc3)CC2)c(C#N)c2c1COC(C)(C)C2,9,5%,-28%,5%,x
O=C(NC1CCCCC1)C(c1cccs1)N(C(=O)c1ccccn1)c1ccccc1 (centres undefined),-10,20%[10 µM],-7%,4%,10%
N/C(=N\OC(=O)c1ccc([N+](=O)[O-])cc1)c1cccnc1,-10,3%[10 µM],12%,4%,x
Cc1cccc(Nc2nc(-c3c(C)nc4ccccn34)cs2)c1,-6,-47%,11µM*,3%,x
CCN(CC)c1ccc(NC(=O)COc2ccc(N(C)S(=O)(=O)c3cccs3)cc2)cc1,-3,-37%,17%,-2%,u
C=C(C)COc1ccc(-c2n[nH]c(C)c2-c2ccc(Br)cc2)c(O)c1,0,-16%,7.9µM*,6%,x
COc1ccc(CCNC(=O)NC23CC4CC(CC(C4)C2)C3)cc1,-12,1%,-15%,5%,x
O=C(CCl)Nc1cn(-c2ccccc2)nc1-c1ccccc1,-6,-192%,22µM*,-7%,1%
CN(C)c1cc[n+](Cc2c(Cl)cccc2Cl)cc1,0,-39%[10 µM],8.9µM*,-3%,6%
Cc1ccc(C)c(NC(=S)NNC(=O)c2csc3c2CCCC3)c1,-4,11%,25µM*,4%,x
COc1c(C(=O)Nc2ccc(Cc3ccncc3)cc2)ccc2ccccc12,-23,x,13µM*,3%,u
